RORg inh – ROR gamma (mouse) transcription inhibition; P51450; Drosophila S2 Gal4-RORgamma UAS-luciferase reporter, 20 h; Potency, µM (series often up to 53.6 µM), actives largely listed as inhibitors; 5.4% of 310,000 active; AID 2551; further: nearly all actives have a fitted effect of over 60% in size
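Luminescence from a UAS-regulated Photinus luciferase reporter in stably transfected Drosophila Schneider cells is measured; decreased signal marks ROR gamma inhibition. Fusion expression is induced by 700 uM copper sulfate for 20 hr.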
VP16 counter – counter-screen for ROR gamma inhibitors: Gal4-VP16 reporter | Drosophila S2 Gal4-VP16 UAS-luciferase, luminescence, 20 h | Potency, µM (doses to about 53.6 µM), most hits filed as inhibitors | 3.5% of 310,000 active | AID 2546;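 further: Gal4-VP16 expression switched on by copper sulfate through the metallothionein promoter; nearly all actives have a fitted effect of over 50% in size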
NPSR antag – neuropeptide S receptor (human) antagonism, cAMP | CHO-NPSR cells, cAMP TR-FRET, antagonist mode | Potency, µM (series often up to 38.3 µM), most hits filed as inhibitors | 1% of 220,000 active; further: nearly all actives have a fitted effect of over 50% in size
Target sequence (Q6W5P4 whole entry, looked up): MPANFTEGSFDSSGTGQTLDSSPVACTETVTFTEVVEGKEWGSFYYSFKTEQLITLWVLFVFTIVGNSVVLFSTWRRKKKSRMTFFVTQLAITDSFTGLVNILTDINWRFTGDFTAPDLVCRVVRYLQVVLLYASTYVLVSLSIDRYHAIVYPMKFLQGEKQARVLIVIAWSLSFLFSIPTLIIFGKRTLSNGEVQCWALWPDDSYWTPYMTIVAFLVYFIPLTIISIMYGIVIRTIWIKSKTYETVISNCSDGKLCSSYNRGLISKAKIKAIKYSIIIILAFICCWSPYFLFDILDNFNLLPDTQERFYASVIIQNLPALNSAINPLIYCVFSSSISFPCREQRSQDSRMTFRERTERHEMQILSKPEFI
B2AR arrestin – beta2AR (human) beta-arrestin recruitment activity. Potency, µM (highest dose often 46.1 µM), most hits filed as activators. beta-arrestin recruitment to beta2AR, cell-based reporter. P07550. AID 492947. 0.02% of 330,000 active; further: nearly all actives have a fitted effect of over 65% in size
Large screens that a line does not name were inactive. This is a sample that favours compounds with a hit; in the whole collection about 5.7% have one here. The call rests on the fitted dose curve; in most records, active means well fitted curve in the direction sought with a large enough effect; inconclusive means small, poorly fitted or top-dose-only effect, or another doubt; inactive means no such curve, though single readings can be large; an effect the other way counts as inactive or inconclusive.

C/C=C(/C)C(=O)O[C@H]1CC(C)=CC(=O)[C@@]2(C)CC[C@@](O)(C(C)C)[C@H]12	none (no result: NPSR antag, B2AR arrestin)
Cc1cccnc1NC(=S)NC(=O)c1cccs1	RORg inh 4µM, VP16 counter 10µM
CCCc1nc2ccccc2c(=O)n1CCc1ccccc1	none (no result: NPSR antag)
O=C(/C=C/c1ccccc1)Nc1cc(NC(=O)/C=C/c2ccccc2)cc(C(=O)O)c1	none (no result: NPSR antag)
CC(C)(C)c1ccc(-c2noc(-c3ccc4c(c3)CCO4)n2)cc1	none
CC1=NN(C(=O)c2ccccc2F)C(O)(c2ccc(Cl)cc2)C1 (stereo not given)	RORg inh 5.62µM, VP16 counter 6.31µM (no result: NPSR antag)
CC/C(C)=N/Nc1nc2c(c(=O)[nH]c(=O)n2C)n1CCc1ccccc1	none
CC(C)n1c(-c2ccccc2F)n[nH]c1=S	RORg inh 3.2µM, VP16 counter 11µM
COCc1n[nH]c(=S)n1-c1ccccc1	none
Cc1cc2nc3ccc(=[N+](C)C)cc-3sc2cc1N	RORg inh inconclusive, VP16 counter 35µM, NPSR antag inconclusive
Cc1ccc(-n2c(O)c(C=Nc3ccccc3-c3n[nH]c(=S)[nH]c3=O)c3ccccc3c2=O)cc1C	NPSR antag 1.26µM
Cc1ccc(C2=NN(C3=NN=C(N)Cc4ncnn43)C(O)(C(F)(F)F)C2)cc1 (stereo not given)	RORg inh 8.91µM, VP16 counter inconclusive
COc1cccc(C2C(C(=O)c3cc4cccc(OC)c4o3)=C(O)C(=O)N2c2cc(C)on2)c1OC (stereo not given)	NPSR antag 6.3µM
O=C(NCCc1ccccc1)C(NS(=O)(=O)c1cccc2nsnc12)c1ccccc1 (stereo not given)	none
C(=N\NC1=Nc2cccc3cccc1c23)/c1ccccn1	RORg inh 0.04µM, B2AR arrestin inconclusive (no result: VP16 counter)
CSc1ccc(/C=N/N(C)S(=O)(=O)c2ccc(C)cc2)cc1	VP16 counter inconclusive (no result: NPSR antag)
CC1CCN(CCNC(=O)c2ccc3c(=O)n(Cc4ccc(Cl)cc4)c(=S)[nH]c3c2)CC1	RORg inh 11.2µM, VP16 counter inconclusive (no result: NPSR antag)
Cc1ccc(S(N)(=O)=O)c(C)c1-n1cnnn1	none
O=[N+]([O-])c1ccc(C2=NN(c3ccccc3)C(c3ccco3)C2)cc1 (stereo not given)	none
Cc1ccc2cccc(NS(=O)(=O)c3ccccc3)c2n1	none (no result: NPSR antag)
Cc1ccc(NC(=S)Nc2cccc3cnccc23)cc1C	RORg inh inconclusive, VP16 counter 3.16µM
Cc1ccc(-c2nc3ccccc3c(=O)n2O)cc1	RORg inh inconclusive, VP16 counter 14µM (no result: NPSR antag)
COc1ccc(NC(=S)NCCc2ccccc2OC)c(OC)c1	VP16 counter inconclusive
CNC(=S)N1CCC(NC(=O)C23CC4CC(CC(C4)C2)C3)CC1	none
Cc1cc2[nH]c(=O)c3ccccc3n2n1	none
CCN(c1ccccc1)S(=O)(=O)c1ccc(C(=O)Oc2ccc(C(C)=O)cc2)cc1	RORg inh inconclusive, VP16 counter 10µM
COCC1CCN(C(=O)CC2C(=O)NCCN2Cc2cccc(Oc3ccccc3)c2)CC1 (stereo not given)	RORg inh inconclusive (no result: NPSR antag)
Cc1ccc(NC(=O)CSc2ccc3nnc(CCNC(=O)c4ccccc4)n3n2)c(C)c1	none
Cc1cc(C)nc(NN=C(c2ccccc2)c2ccccc2)n1	RORg inh 7.9µM, VP16 counter inconclusive
O=C(NC(=S)Nc1ccccc1N1CCCCC1)c1ccc(F)cc1Cl	RORg inh 4.5µM, VP16 counter 3.2µM (no result: NPSR antag)
O=C(Cn1nnc(-c2ccccc2)n1)NCC(=O)Nc1ccc(F)c(F)c1F	none (no result: RORg inh, VP16 counter, NPSR antag)
CCOc1ccc(CNC(=S)N/N=C/c2ccc(OC)c(OC)c2)cc1	RORg inh 11µM, VP16 counter 10µM
Cc1sc2nc(CN3CCC(C)CC3)nc(Cl)c2c1C	RORg inh 18µM
CCC(=O)N1CCN=C1SCc1cccc(F)c1	none (no result: NPSR antag)
O=C(Nc1ccc(NC(=O)C2CC2)nc1)c1cnccn1	none
CC1=CC(C)(C)NC(=S)N1c1cccc2cc(S(=O)(=O)O)ccc12	none
CCOc1cc(NC(=S)NCC2CCCO2)c(OCC)cc1NC(=O)c1ccc(OC)cc1 (stereo not given)	RORg inh 11.2µM, VP16 counter 10µM
Cc1ccn2c(-c3n[nH]c(=S)n3Cc3ccccc3)c(C)nc2c1	none
COC(=O)c1cc([N+](=O)[O-])c(-n2ccnc2)c([N+](=O)[O-])c1	RORg inh inconclusive
CC(C)(C)c1cc[n+](C2=C([O-])c3ccccc3C(=O)/C2=N\S(=O)(=O)c2ccccc2)cc1	RORg inh 5.62µM, VP16 counter 6.31µM, NPSR antag inconclusive
O=C(CSc1nc(N2CCCCC2)nc(N2CCCCC2)n1)N1CCc2ccccc21	none
CCn1cc(C(=O)NCC(OC)OC)c(=O)c2cc(S(=O)(=O)N3CCC(C)CC3)ccc21	none (no result: NPSR antag)
Cc1ccc(NC(=O)c2nc[nH]c2C(=O)N[C@@H](C)c2ccccc2)cc1	RORg inh 1.1µM, VP16 counter 3.2µM, NPSR antag inconclusive
CCOc1ccc(NC(=O)CCCc2cc(-c3ccc(OCC)cc3)on2)cc1	RORg inh 0.126µM, VP16 counter 1.26µM
Oc1ccc(N2CCN(Cc3cc4c(cc3Br)OCCO4)CC2)cc1	none (no result: NPSR antag)
CC1CC=CC2C1C(=O)N(Cc1ccccc1)C2c1ccc(-c2cc3ccccc3s2)cc1F (stereo not given)	VP16 counter inconclusive (no result: NPSR antag, B2AR arrestin)
COC(=O)c1ccc(C(=O)N(CCN(C)C)c2nc3c(Cl)cccc3s2)cc1	none
CSc1cccc(NC(=S)N2CCCN(Cc3cccc(Cl)c3)C2)c1	RORg inh 10µM, VP16 counter inconclusive
CCCCNC(=NCc1cccc(C(F)(F)F)c1)Nc1ccccc1	none (no result: NPSR antag)
CC(/C=C/c1ccco1)=N\NC(=O)c1cc(Cl)ccc1O	RORg inh 8.9µM, VP16 counter inconclusive
CC1=CC(C)(C)NC(=S)N1c1ccc(C)cc1C	RORg inh 1.41µM, VP16 counter 2.82µM
Cc1nn(Cc2ccccc2Cl)c2sc(C(=O)Nc3nccs3)cc12	RORg inh 10µM, VP16 counter inconclusive
S=c1[nH]nc(Cc2ccccc2)n1-c1cccc2ccccc12	RORg inh 3.98µM, VP16 counter inconclusive
Cc1ccc(-c2nc(C)c(C(=O)O)s2)cc1	RORg inh 8.9µM, VP16 counter inconclusive
Cn1cc(Cl)c(-c2n[nH]c(=S)n2-c2ccccc2)n1	none
Cc1cc(C(=S)N2CCOCC2)c(C)n1-c1ccc(Cl)cc1	none
C[C@H](NC(=O)c1ccccc1)C(=O)Nc1nc(-c2ccccn2)cs1	B2AR arrestin inconclusive
Cc1csc2ncnc(NCCc3ccccn3)c12	VP16 counter 10µM
OC[C@@H](O)[C@@H](O)CCc1ccccc1	none (no result: NPSR antag, B2AR arrestin)
CCN(CC)C(=S)NC(=O)c1ccc(OC)c(Br)c1	RORg inh 0.35µM, VP16 counter 0.5µM
O=C(Nc1nc2ccccc2[nH]1)c1ccccc1	RORg inh 6.3µM, VP16 counter 7.9µM
Cc1ccccc1/C=C1\CCCc2ccccc2C1=O	none
COc1ccc(C2=NS(=O)(=O)N(C)C(C(=O)Nc3ccc(C(C)=O)cc3)=C2)cc1OC	VP16 counter 16µM (no result: NPSR antag)
O=C(CSC(=S)N1CCCC1)c1ccccc1	RORg inh 10µM, VP16 counter inconclusive (no result: NPSR antag)
Cc1ccsc1/C=C/c1ccc2ccccc2n1	RORg inh 10µM, VP16 counter inconclusive
COc1ccc(OC)c(NC(=O)c2ccc3c(=O)n(CCc4ccccc4)c(=S)[nH]c3c2)c1	RORg inh 0.79µM, VP16 counter 0.89µM
O=C(Nc1ccc(O)c(-c2nc3ccccc3s2)c1)C1=COCCO1	RORg inh inconclusive
